Source: PubChem BioAssay AID2328 (The Scripps Research Institute Molecular Screening Center, 2010)
This is one part of the list. Activity calls are given as the source filed them.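 How the source made its calls: active means mean inhibition over triplicates above a set limit taken from the primary EBNA-1 screen (cut at about 37% in these data); inactive means the rest.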

Target: Lytic switch protein BZLF1 (Epstein-Barr virus (strain B95-8)) (UniProt P03206)
Assay: EBV Zta DNA binding inhibitors, counter-screen for EBNA-1 inhibitor project, biochemical, fluorescence polarization, triplicate (AID 2328);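 further: purified full length Zta protein with Cy5 labeled ZRE DNA probe; 0% = Zta with DMSO and 100% = wells lacking Zta protein; inhibitors lower polarization by freeing the labeled DNA probe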
Conditions: Zta-ZRE DNA binding, Cy5 fluorescence polarization; at 11.1 µM; stronger effect = higher value

Sequence of Lytic switch protein BZLF1 (Epstein-Barr virus (strain B95-8)) (P03206 whole entry, looked up): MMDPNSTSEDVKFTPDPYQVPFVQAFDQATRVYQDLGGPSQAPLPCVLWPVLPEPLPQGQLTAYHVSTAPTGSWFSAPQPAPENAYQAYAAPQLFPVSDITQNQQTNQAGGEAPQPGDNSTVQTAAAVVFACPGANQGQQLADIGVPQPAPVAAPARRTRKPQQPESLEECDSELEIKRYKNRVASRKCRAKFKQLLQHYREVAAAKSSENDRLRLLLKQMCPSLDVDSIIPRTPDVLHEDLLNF

SMILES | inhibition
CCc1nccn1S(=O)(=O)c1cccc([N+](=O)[O-])c1 | 0.63% (inactive)
COc1ccc(C)cc1NC(=O)NCc1ccccn1 | -2.35% (inactive)
COc1ccc(-c2ccc(Nc3ccc(S(=O)(=O)N4CCCC4)cc3)nn2)cc1OC | -8.43% (inactive)
C/C(=N\N=C(N)N)c1ccc(Cl)cc1 | 1.14% (inactive)
COc1ccc(C(=O)CSc2nnc(NC(=O)C3CC(=O)N(c4cccc(OC)c4)C3)s2)cc1 (stereo unspecified) | -0.54% (inactive)
O=C(CCCn1c(SCC(=O)c2ccc(F)cc2)nc2ccccc2c1=O)NCc1ccco1 | 10.2% (inactive)
CCOc1cccc(SCc2noc(C(=O)NC(C)C)c2C(=O)O)c1 | 2.79% (inactive)
Nc1ccc(S(=O)(=O)Nc2nccc(/C=C/c3ccc(Br)s3)n2)cc1 | -3.48% (inactive)
COc1ccc(-c2nonc2NC(=O)c2oc3ccc(F)cc3c2C)cc1OC | -0.1% (inactive)
CCOc1ccc(OCC)c(NC(=O)C(NS(=O)(=O)c2ccc3c(c2)oc(=O)n3C)C(C)C)c1 (stereo unspecified) | 22.3% (inactive)
CCOc1ccc(NC(=O)c2ccc(NC(=O)COC(=O)c3ccc(NC(=O)CC#N)cc3)cc2)cc1 | 6.56% (inactive)
Cc1ccc(O)c(/C=N/NC(=O)COc2ccc3c(C)cc(=O)oc3c2)c1 | -17% (inactive)
CC(=O)c1c(C)[nH]c(C(=O)OCC(=O)Nc2sc3c(c2C#N)CCCC3)c1C | 5.6% (inactive)
COC(=O)CSc1nc(C)c2ccc(OC)cc2n1 | -0.69% (inactive)
CC(=O)Nc1ccc(S(=O)(=O)NCC(=O)OCc2cc(=O)oc3ccc4ccccc4c23)cc1 | 7.35% (inactive)
COC(=O)C1=CN(Cc2ccc(OC)cc2)C=C(C(=O)OC)C1c1ccc(O)c(OC)c1 | -0.26% (inactive)
O=C(COc1ccc(/C=N/NC(=O)c2ccc(O)cc2)cc1)Nc1ccc([N+](=O)[O-])cc1 | 31.8% (inactive)
Cc1ccc(-c2nn(-c3ccccc3)cc2/C=C2\SC(=S)N(CCCCCC(=O)O)C2=O)o1 | 5.22% (inactive)

SMILES | inhibition
CCC(=O)Nc1ccc(C(=O)Nc2ccc3c(c2)C(=O)N(CC2CCCO2)C3=O)cc1 (stereo unspecified) | -3.33% (inactive)
CCOc1cccc(NC(=O)Cn2nc(-c3ccc4c(c3)OCCO4)ccc2=O)c1 | -0.94% (inactive)
O=C(Nc1cccc(NC(=O)c2ccc(Br)cc2)c1)c1ccccc1 | 4.83% (inactive)
O=C(Nc1ccc2ccccc2c1)Nc1ccc2snnc2c1 | 1.17% (inactive)
COc1ccc(CNc2nc3c(c(=O)[nH]c(=O)n3C)n2Cc2ccccc2)cc1 | -15.5% (inactive)
N#Cc1nc(N)nc(N(c2ccccc2)c2ccccc2)n1 | -3.66% (inactive)
Cc1cccc(N(CC(=O)Nc2ccc(-c3nc4ccc(C)cc4s3)cc2)S(C)(=O)=O)c1 | 13.4% (inactive)
Nc1nnc(SCC(=O)Nc2ccc3nc(SCC(=O)Nc4ccccc4)sc3c2)s1 | 8.16% (inactive)
Cc1cccc(NC(=O)Cn2c(=O)n(Cc3ccccc3)c(=O)c3c(C)c(C)sc32)c1 | -8.61% (inactive)
COc1ccc(C(=O)Nc2cccc(NC(=O)c3ccc(OC)cc3OC)n2)c(OC)c1 | 7.79% (inactive)
Cc1ccc(C(=O)NNC(=O)c2cc3cc4ccccc4nc3s2)cc1 | 7.01% (inactive)
Cc1[nH]n(C(N)=S)c(=O)c1N=Nc1ccc(Cl)cc1Cl | -7.48% (inactive)
COc1ccc(NC(=O)NCc2ccc3c(c2)OCO3)c(OC)c1 | -15.6% (inactive)
CCOC(=O)c1ccc(NC(=O)C2CC(=O)Nc3nc4ccccc4n32)cc1 (stereo unspecified) | -17.7% (inactive)
CCOc1ccc(C(=O)NC(=S)Nc2ccc(NC(=O)C(C)C)cc2)cc1[N+](=O)[O-] | -3.36% (inactive)
COc1ccc(CCNC(=S)N2CCN(S(=O)(=O)c3ccc(F)cc3)CC2)cc1 | -0.49% (inactive)
CCOc1[nH]n(-c2ccc(Cl)cc2)c(=O)c1C=Nc1ccc(O)cc1 | 6.97% (inactive)
N#Cc1ccc(N2Cc3ccccc3/C2=N/C(=O)Nc2ccc(Cl)cc2)cc1 | -9.43% (inactive)
